# Data from the supplement of paper PMC10849652.
# Of roughly 7,900 targets only a part is listed; those with a hit were picked by preference. About 0.6% of all pairs of compound and target were hits. Values without a mark were called inactive.
# Legend:
# Experiment in all cases: log2 fold change, soluble protein after heating vs DMSO (PISA); higher = thermal stabilisation; K562 cells, 10 uM, 30 min; active = over 0.2 and 3.5 SD of the protein, either way, in both replicates (recomputed)
# [1] = compound: CS(=O)(=O)c1ccc(-c2cnc(N)c(C(=O)Nc3ccccc3)n2)cc1
# Outline: (§1)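 Thermal stability values are relative to control samples and come from duplicates. They are expressed as log2 fold changes. For measurement, K562 cells (2×10^6 cells/mL) received 10 μM compound for 30 min, and aliquots were heated for 3 min over 48°C-58°C, pooled, and extracted at 4°C in PBS with 0.5% NP-40. Soluble protein, the supernatant after 21,000xg for 90 min, was quantified by TMTpro 16plex LC-MS/MS with equalised channel sums.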
# crizotinib = compound: C[C@@H](Oc1cc(-c2cnn(C3CCNCC3)c2)cnc1N)c1c(Cl)ccc(F)c1Cl [crizotinib]
# Outline: as §1
# [2] = compound: C[C@@H]1COCCN1C2=NC(=NC(=C2)C3(CC3)S(=O)(=O)C)C4=C5C=CNC5=CC=C4
# Outline: as §1
# [3] = compound: C[C@H](C1=CC=C(C=C1)C(=O)NC2=C3C=CNC3=NC=C2)N
# Outline: as §1
# duvelisib = compound: C[C@H](Nc1ncnc2nc[nH]c12)c1cc2cccc(Cl)c2c(=O)n1-c1ccccc1 [duvelisib]
# Outline: as §1
# gandotinib = compound: Cc1cc(Nc2cc(CN3CCOCC3)c3nc(C)c(Cc4ccc(Cl)cc4F)n3n2)n[nH]1 [gandotinib]
# Outline: as §1
# tozasertib = compound: Cc1cc(Nc2cc(N3CCN(C)CC3)nc(Sc3ccc(NC(=O)C4CC4)cc3)n2)n[nH]1 [tozasertib]
# Outline: as §1
# [4] = compound: Cc1cc(SCc2sc(-c3ccc(C(F)(F)F)cc3)nc2C)ccc1OCC(=O)O
# Outline: as §1
# doramapimod = compound: Cc1ccc(-n2nc(C(C)(C)C)cc2NC(=O)Nc2ccc(OCCN3CCOCC3)c3ccccc23)cc1 [doramapimod]
# Outline: as §1
# ispinesib = compound: Cc1ccc(C(=O)N(CCCN)[C@@H](c2nc3cc(Cl)ccc3c(=O)n2Cc2ccccc2)C(C)C)cc1 [ispinesib]
# Outline: as §1
# Chain of UniProt Q92692 (Q92692 whole entry, looked up): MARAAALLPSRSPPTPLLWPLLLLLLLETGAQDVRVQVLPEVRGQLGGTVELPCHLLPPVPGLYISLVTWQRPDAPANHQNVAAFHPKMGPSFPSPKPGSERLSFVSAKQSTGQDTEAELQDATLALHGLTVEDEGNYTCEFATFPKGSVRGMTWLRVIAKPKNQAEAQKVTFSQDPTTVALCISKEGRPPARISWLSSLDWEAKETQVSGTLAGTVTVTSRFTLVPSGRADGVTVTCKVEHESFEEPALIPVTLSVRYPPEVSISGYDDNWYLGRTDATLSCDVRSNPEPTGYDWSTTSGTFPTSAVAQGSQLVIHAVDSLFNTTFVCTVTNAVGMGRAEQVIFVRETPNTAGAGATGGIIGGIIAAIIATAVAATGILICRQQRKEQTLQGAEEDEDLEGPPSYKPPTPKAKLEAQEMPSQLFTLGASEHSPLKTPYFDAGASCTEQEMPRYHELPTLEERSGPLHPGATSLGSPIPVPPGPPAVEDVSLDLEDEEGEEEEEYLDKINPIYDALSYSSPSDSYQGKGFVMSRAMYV
# Chain of UniProt Q13153 (Q13153 whole entry, looked up): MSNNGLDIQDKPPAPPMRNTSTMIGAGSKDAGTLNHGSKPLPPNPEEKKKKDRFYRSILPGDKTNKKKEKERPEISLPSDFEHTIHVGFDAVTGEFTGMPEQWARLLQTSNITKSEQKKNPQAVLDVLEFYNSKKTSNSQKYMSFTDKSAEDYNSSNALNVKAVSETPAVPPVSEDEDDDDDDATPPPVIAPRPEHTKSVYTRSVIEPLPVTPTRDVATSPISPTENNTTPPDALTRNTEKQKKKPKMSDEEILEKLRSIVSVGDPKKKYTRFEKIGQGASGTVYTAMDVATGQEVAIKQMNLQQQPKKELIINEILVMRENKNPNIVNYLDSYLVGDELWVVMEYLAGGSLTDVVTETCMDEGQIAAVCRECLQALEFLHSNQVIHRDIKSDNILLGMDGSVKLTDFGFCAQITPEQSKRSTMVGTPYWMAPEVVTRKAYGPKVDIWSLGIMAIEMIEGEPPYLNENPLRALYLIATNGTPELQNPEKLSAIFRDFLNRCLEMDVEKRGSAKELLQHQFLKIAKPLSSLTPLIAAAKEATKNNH
# Chain of UniProt Q9H081 (Q9H081 whole entry, looked up): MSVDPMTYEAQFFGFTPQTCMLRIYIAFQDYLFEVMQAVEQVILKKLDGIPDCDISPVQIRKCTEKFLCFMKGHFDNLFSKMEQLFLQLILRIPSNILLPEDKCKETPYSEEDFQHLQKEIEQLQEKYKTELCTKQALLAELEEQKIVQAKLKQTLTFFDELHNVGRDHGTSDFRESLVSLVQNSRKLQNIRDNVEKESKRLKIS
# Chain of UniProt P03905 (P03905 whole entry, looked up): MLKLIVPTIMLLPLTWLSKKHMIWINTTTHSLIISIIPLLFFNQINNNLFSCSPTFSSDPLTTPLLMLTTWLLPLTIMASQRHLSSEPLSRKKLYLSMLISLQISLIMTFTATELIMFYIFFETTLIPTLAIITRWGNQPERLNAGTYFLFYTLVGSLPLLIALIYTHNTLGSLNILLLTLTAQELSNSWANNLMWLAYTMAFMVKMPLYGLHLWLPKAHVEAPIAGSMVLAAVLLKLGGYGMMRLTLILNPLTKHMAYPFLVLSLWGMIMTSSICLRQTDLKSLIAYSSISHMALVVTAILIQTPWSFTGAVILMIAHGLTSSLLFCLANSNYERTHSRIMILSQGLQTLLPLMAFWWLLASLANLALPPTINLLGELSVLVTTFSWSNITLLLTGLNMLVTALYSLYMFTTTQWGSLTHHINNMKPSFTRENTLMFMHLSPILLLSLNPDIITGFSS
# Chain of UniProt Q96D46 (Q96D46 whole entry, looked up): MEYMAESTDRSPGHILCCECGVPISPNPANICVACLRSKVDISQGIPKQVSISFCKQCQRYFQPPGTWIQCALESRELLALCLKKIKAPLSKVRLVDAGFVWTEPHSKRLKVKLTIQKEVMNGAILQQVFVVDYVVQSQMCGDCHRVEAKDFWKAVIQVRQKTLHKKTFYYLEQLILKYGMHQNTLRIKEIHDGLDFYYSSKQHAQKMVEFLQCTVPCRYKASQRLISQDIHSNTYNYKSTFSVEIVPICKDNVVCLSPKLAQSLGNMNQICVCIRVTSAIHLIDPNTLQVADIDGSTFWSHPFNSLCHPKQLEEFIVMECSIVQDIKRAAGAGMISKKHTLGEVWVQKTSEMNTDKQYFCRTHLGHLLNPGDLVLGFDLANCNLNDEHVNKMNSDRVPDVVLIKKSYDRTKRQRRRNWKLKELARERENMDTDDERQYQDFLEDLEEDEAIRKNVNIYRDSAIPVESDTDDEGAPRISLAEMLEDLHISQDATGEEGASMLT
# Chain of UniProt P15531 (P15531 whole entry, looked up): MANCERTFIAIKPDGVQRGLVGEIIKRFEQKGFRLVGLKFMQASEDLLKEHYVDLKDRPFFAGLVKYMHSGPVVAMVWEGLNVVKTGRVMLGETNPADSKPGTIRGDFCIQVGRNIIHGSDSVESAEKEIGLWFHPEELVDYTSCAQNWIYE
# Chain of UniProt P43246 (P43246 whole entry, looked up): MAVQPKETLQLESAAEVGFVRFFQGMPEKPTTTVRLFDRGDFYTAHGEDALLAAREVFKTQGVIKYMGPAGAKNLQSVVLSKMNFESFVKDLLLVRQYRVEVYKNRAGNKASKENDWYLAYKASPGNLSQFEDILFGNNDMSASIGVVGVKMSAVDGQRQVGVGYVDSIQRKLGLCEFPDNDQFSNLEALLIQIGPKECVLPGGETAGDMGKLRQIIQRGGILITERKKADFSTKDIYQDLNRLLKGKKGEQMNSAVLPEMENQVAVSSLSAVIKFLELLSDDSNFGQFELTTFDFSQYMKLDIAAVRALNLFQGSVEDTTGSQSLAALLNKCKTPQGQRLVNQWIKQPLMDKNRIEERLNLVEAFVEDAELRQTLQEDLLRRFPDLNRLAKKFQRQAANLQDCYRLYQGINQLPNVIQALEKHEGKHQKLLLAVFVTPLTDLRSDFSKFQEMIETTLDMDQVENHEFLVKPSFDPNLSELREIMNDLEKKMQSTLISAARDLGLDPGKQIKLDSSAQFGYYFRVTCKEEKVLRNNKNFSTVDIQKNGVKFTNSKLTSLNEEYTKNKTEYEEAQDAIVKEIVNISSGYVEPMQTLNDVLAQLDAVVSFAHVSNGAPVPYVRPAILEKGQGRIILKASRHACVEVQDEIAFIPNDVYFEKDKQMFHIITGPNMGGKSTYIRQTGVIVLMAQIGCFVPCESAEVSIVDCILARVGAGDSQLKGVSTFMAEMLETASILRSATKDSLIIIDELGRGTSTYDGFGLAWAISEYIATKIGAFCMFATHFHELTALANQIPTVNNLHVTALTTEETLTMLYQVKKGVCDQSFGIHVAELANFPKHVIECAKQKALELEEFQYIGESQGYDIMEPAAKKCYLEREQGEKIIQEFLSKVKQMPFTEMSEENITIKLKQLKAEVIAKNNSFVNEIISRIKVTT
# Chain of UniProt Q99747 (Q99747 whole entry, looked up): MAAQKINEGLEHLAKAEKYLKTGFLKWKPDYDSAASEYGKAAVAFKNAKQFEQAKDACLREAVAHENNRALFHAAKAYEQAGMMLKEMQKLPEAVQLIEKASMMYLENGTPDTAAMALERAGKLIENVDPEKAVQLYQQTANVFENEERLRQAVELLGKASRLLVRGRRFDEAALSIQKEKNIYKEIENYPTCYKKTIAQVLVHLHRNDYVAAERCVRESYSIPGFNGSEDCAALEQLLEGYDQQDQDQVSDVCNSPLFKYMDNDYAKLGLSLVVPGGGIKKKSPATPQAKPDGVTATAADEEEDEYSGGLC
# Chain of UniProt Q96PU5 (Q96PU5 whole entry, looked up): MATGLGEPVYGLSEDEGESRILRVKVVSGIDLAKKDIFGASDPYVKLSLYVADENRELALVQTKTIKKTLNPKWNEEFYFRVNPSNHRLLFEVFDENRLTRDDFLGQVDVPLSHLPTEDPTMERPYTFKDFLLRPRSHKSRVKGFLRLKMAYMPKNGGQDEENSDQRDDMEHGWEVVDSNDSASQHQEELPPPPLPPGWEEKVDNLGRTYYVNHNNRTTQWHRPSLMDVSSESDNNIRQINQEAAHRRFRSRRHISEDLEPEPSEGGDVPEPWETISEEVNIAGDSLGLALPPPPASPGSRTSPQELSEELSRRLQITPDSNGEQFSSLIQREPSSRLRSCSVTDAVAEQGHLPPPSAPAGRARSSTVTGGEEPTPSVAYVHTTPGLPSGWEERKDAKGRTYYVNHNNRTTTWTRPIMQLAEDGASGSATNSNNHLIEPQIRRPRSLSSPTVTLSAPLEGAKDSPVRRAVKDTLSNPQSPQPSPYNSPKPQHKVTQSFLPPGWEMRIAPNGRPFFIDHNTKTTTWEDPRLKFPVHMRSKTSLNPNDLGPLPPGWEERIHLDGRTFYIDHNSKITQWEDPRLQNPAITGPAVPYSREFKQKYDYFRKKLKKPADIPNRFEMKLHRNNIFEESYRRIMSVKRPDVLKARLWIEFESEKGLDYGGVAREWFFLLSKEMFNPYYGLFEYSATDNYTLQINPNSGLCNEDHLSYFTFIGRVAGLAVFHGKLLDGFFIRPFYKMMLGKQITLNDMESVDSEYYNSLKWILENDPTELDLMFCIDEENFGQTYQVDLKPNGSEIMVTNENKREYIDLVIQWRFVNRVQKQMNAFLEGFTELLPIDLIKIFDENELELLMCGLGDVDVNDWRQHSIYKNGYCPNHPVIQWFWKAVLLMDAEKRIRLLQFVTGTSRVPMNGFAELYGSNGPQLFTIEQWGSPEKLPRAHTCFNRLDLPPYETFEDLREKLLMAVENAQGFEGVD
# Chain of UniProt O00217 (O00217 whole entry, looked up): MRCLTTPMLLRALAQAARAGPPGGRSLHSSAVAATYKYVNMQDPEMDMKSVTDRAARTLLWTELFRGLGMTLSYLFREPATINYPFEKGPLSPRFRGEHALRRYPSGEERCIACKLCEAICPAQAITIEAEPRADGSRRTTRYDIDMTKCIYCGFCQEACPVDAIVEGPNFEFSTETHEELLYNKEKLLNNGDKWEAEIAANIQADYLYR
Target,log2 fold change [1],log2 fold change (crizotinib),log2 fold change [2],log2 fold change [3],log2 fold change (duvelisib),log2 fold change (gandotinib),log2 fold change (tozasertib),log2 fold change [4],log2 fold change (doramapimod),log2 fold change (ispinesib)
MIS12 (UniProt Q9H081),0.016,-0.064,-0.03,-0.099,0.037,-0.012,0.153,0.009,-0.019,-0.034
NFATC2 (UniProt Q13469),0,-0.154,-0.175,0,0.003,0.048,0.02,0.024,0.027,-0.18
NBN (UniProt O60934),0.02,0.009,0.038,-0.063,0.105,-0.069,0.028,0.116,-0.004,0.008
MRPS33 (UniProt Q9Y291),0.041,0.005,0.005,0.168,-0.034,-0.034,0.02,0.121,0.034,-0.485 (active)
NFATC2IP (UniProt Q8NCF5),0.014,0.023,0.195,-0.009,0.121,0.011,0.03,0.045,-0.03,0.024
NFE2 (UniProt Q16621),-0.006,-0.052,-0.001,-0.031,0.008,-0.091,0.077,-0.015,0.049,0.033
PAFAH1B3 (UniProt Q15102),0.059,0.041,0.165,-0.039,0.123,-0.062,-0.035,0.031,-0.009,0.014
NIBAN1 (UniProt Q9BZQ8),0.02,-0.296,0.014,0.097,0.017,-0.143,-0.003,0.116,0.001,-0.148
NEDD4L (UniProt Q96PU5),0.015,-0.005,-0.071,-0.105,0,0.015,0.088,0.083,0.026,-0.037
PAK1 isoform 2 (UniProt Q13153),0.009,0.054,0.063,-0.308 (active),0.09,-0.098,-0.076,0.056,-0.155,0.084
NAPG (UniProt Q99747),0.045,-0.029,0.045,-0.098,0.054,-0.046,0.126,0.143,-0.05,0.025
MSH2 (UniProt P43246),0.057,0.04,0.056,-0.038,0.08,-0.02,0.072,0.117,-0.067,0.09
MRPS22 (UniProt P82650),-0.014,0.037,0.086,0.055,0.043,0.008,0.004,0.081,0.002,-0.258 (active)
NMD3 (UniProt Q96D46),0.094,0.003,0.122,-0.179,0.064,0.007,-0.007,0.03,-0.013,0.139
MSTO1 (UniProt Q9BUK6),-0.014,-0.081,0.09,0.025,0.009,-0.003,0.02,0.009,0.027,-0.053
NME1 isoform 2 (UniProt P15531),0.013,0.012,0.161,0.01,0.38,-0.144,-0.07,0.195,-0.015,0
NDUFS8 (UniProt O00217),0.021,-0.182,0.143,-0.027,0.055,-0.168,-0.011,0.021,-0.043,-0.158
"NA, A0A0B4J2A0",-0.087,-0.18,0.093,0.06,0.071,-0.087,-0.061,0.061,-0.049,-0.121
NISCH (UniProt Q9Y2I1),-0.026,-0.284,0.035,0.047,-0.363,-0.4,0.006,0.126,0.054,-0.408 (active)
MTHFS (UniProt P49914),0.103,-0.026,0.117,-0.098,-0.023,-0.021,0,0.037,0.013,0.046
NECTIN2 (UniProt Q92692),0.004,0.121,0.082,-0.148,0.062,-0.036,-0.048,-0.038,0.015,0.113
MT-ND4 (UniProt P03905),-0.107,0.008,0.052,-0.148,0.079,-0.104,0.06,-0.066,0,0.118
MITD1 (UniProt Q8WV92),-0.082,-0.271,-0.055,0.133,0.011,-0.068,-0.075,-0.147,0.103,-0.072
MTFR1L (UniProt Q9H019),0.059,-0.162,-0.088,0.153,-0.146,-0.123,-0.084,0.039,0.042,-0.329
MRPS26 (UniProt Q9BYN8),0.097,0.005,0.009,0.291,0.002,0.158,0.146,0.065,0.059,-0.421 (active)
NEU1 (UniProt Q99519),-0.005,-0.365 (active),-0.15,0.029,0.06,-0.056,-0.015,-0.008,0.155,-0.319 (active)
NMT1 (UniProt P30419),0.085,-0.17,-0.058,-0.032,-0.003,0.066,-0.012,-0.003,0,-0.164
MORC3 (UniProt Q14149),0.058,0.052,0.197,-0.106,0.106,-0.017,0.185,0.122,-0.067,0.041
